From PubChem BioAssay AID504444 (National Center for Advancing Translational Sciences (NCATS), 2011)
Screen size: about 360,000 compounds; about 7,500 (2.1%) were called active. Inconclusive results (about 20%) are left out. This is one part of a sample in which actives are shown more often than they occur. Calls follow the shape of the dose curve; as a rule, active = well fitted inhibition curve with a large enough effect; inconclusive = small, poorly fitted or top-dose-only effect, or effect the other way; inactive = flat fitted curve, though single readings scatter.
% is scaled to controls: 0 for no effect and ±100 for the full control effect; potency is read from the fitted curve at half-maximal effect.

Experiment: Nrf2 qHTS screen for inhibitors; also: nearly all actives have a fitted effect of over 60% in size
Conditions: A549 ARE-Fluc reporter, luciferase luminescence, 18-24 h; series mostly up to 46 µM; activity change, negative = inhibition: at the top concentration
Text: NIH Molecular Libraries Probe Production Network [MLPCN]
NIH Chemical Genomics Center [NCGC]
Assay Provider: Shyam Biswal, Johns Hopkins University
Nrf2 is a transcription factor that maintains cellular redox homoestasis and protects cells from xenobiotics. Nrf2 binds to the antioxidant response element (ARE) to induce gene expression of a broad spectrum of genes that encode for antioxidants. […] Finding a small molecule that act as an inhibitor of Nrf2 function would represent a novel therapeutic target that could lead to improvement in survival of patients undergoing chemo- and/or radio- therapy.
This is the Nrf2 activity measured in the luminescent read.
1. Shibata, T., et al., Genetic Alteration of Keap1 Confers Constitutive Nrf2 Activation and Resistance to Chemotherapy in Gallbladder Cancer. Gastroenterology, 2008.
2. Sjoblom, T., et al., The consensus coding sequences of human breast and colorectal cancers. Science, 2006. 314(5797): p. 268-74.
NCGC Assay Protocol Summary:
A concentration-response assay was performed with A549 ARE_Fluc cells which are suspended in 5% FBS OPTI-MEM. Five uL were dispensed into 1536-well white TC-treated plate using the Kalypsys dispenser to achieve a density of 5000 cells/well in all columns except column 1. The plate is incubated at 37deg C at 5% CO2 for 2 hours before 23 nL of compounds are added with the Kalypsys pin tool equipped with a 1,536-pin array containing 10-nL slotted pins (FP1S10, 0.457-mm diameter, 50.8 mm long; V&P Scientific). The control compounds Budesonide and Staurosporine are both added at a concentration of 2mM and Budesonide is also added as a 1:10 titration, starting at 200uM, to achieve dose-response. After an 18-24 hour incubation at 37deg C at 5% CO2, 5ul of medium is added to column 1. Afterwards 1ul of 5x of CellTiter-Fluor (Promega) is added to every well. The plate is then incubated at 37deg C at 5% CO2 for 30 minutes before they are read on the ViewLux (Perkin Elmer) for a fluorescent read Ex=405(10)/Em=525(10) for a 3 second exposure, 2x binning, and high gain. Then 3 uL of 3x BugLite is dispensed into all wells and the plate is incubated at ambient room temperature for 15 minutes. Afterwards another ViewLux read is performed using the clear filter to get a luminescent read with the settings of 40 second exposure, 2x binning, and high gain. Cytotoxicity is assessed through the first fluorescent read and then biochemical activity against Nrf2 is measured in the luminescent read.
With `COc1ccc(S(=O)(=O)N(C)C[C@@H]2Oc3ccc(NC(=O)Nc4c(C)noc4C)cc3C(=O)N([C@H](C)CO)C[C@@H]2C)cc1` the “activity change, negative = inhibition” value was -14.7% (inactive).
In the case of `COc1ccc(NC(=O)CN(C)C(=O)c2cccc(S(=O)(=O)N3CCN(c4ccccc4)CC3)c2)cc1`, the Potency is reported as 16.4 µM (active).
With `COC(=O)c1cccc(N2C(=O)C3C4C=CC(CC4)C3C2=O)c1` (stereo not given) the “activity change, negative = inhibition” value was 0.177% (inactive).
In the case of `CCn1nccc1C(=O)Nc1ccc(Cl)c(Cl)c1`, the “activity change, negative = inhibition” value is reported as 29.8% (inactive).
With `O=C(Cc1ccc(NC(=O)C2CCCN(C(=O)C3CCCCC3)C2)cc1)Nc1cccc(C(=O)N2CCCCC2)c1` (stereo not given) the “activity change, negative = inhibition” value was -0.45% (inactive).
In the case of `Cc1cccc(NS(=O)(=O)c2ccc(C)c(C(=O)NCc3cccnc3)c2)c1`, the “activity change, negative = inhibition” value is reported as -31.3% (inactive).
With `CC(=O)OCC(=O)C1(O)CCC2C3CC(C)C4=CC(=O)CCC4(C)C3C(O)CC21C` (stereo not given) the Potency was 0.082 µM (active).
In the case of `COc1ccccc1CNC(=O)c1ccc(CS(=O)c2ccccc2Cl)o1` (stereo not given), the “activity change, negative = inhibition” value is reported as -25.7% (inactive).
With `CN(C)c1ccc(-n2cccc2/C=C2/SC(=Nc3ccc(F)cc3)NC2=O)cc1` the “activity change, negative = inhibition” value was -10.4% (inactive).
For `O=C1NC[C@@H](c2ccccc2)OC(=O)[C@H](Cc2ccc(F)cc2)CC/C=C/C[C@H]1CC(=O)N(CCO)Cc1ccccc1`, the “activity change, negative = inhibition” value was -7.42% (inactive).
For `Cc1ccc(OCC(=O)NCCCNC(=O)c2cccnc2)cc1C`, the Potency was 5.17 µM (active).
With `Cc1cc2c(cc3c(SCc4cccc(Cl)c4)nnc(C)n32)o1` the “activity change, negative = inhibition” value was -20.9% (inactive).
With `COc1ccc(CCn2cc3c(c2-c2ccc(Br)cc2)c(=O)n(C)c(=O)n3C)cc1OC` the “activity change, negative = inhibition” value was -14.1% (inactive).
For `COCCNC(=O)Cn1cc(C(=O)c2cccs2)c2ccccc21`, the “activity change, negative = inhibition” value was 3.92% (inactive).
With `Cc1ccc(CNC(=O)c2c(-c3ccccc3)noc2C)cc1` the “activity change, negative = inhibition” value was -5.27% (inactive).
With `O=C(C[C@@H]1C/C=C\CCC(=O)OC[C@@H]2CCCN2C1=O)NCCO` the “activity change, negative = inhibition” value was -13.3% (inactive).
In the case of `NC(=O)c1ccc(NC(=O)COC(=O)c2c3c(nc4ccccc24)/C(=C\c2ccc4c(c2)OCO4)CCC3)cc1`, the Potency is reported as 14.6 µM (active).
In the case of `COc1cc(CN(CC2CCCO2)C(=O)c2ccccc2F)cc(OC)c1OC` (stereo not given), the “activity change, negative = inhibition” value is reported as -4.81% (inactive).
With `CCCCC[C@@H]1C=C(C(=O)O)[C@H](c2ccc(C#N)cc2)N1S(=O)(=O)c1ccc(C)cc1` the “activity change, negative = inhibition” value was -19.7% (inactive).
In the case of `COc1ccc(-c2sc3ccc(OC)cc3c2C#Cc2ccccn2)cc1`, the “activity change, negative = inhibition” value is reported as 11.5% (inactive).
In the case of `O=C(Nc1ccc(F)cc1)c1ccc(S(=O)(=O)NCc2cccnc2)cc1`, the Potency is reported as 18.4 µM (active).
In the case of `CN1CCC(N(C)C(=O)c2ccc(Cl)c(S(=O)(=O)Nc3ccc(Cl)cc3)c2)CC1`, the “activity change, negative = inhibition” value is reported as 3.83% (inactive).
In the case of `Cc1ccccc1C(=O)NCCN=C1NS(=O)(=O)c2ccccc21`, the “activity change, negative = inhibition” value is reported as -8.96% (inactive).
In the case of `COc1ccc(CCNC(=O)c2nnc(CS(=O)(=O)c3ccccc3)o2)cc1OC`, the “activity change, negative = inhibition” value is reported as 1.63% (inactive).
In the case of `Cc1cc(Br)ccc1NC(=O)Cn1cnc2sc(C)c(S(=O)(=O)N3CCN(C)CC3)c2c1=O`, the activity change, negative = inhibition is reported as 4.06% [at 9.27 µM] (inactive).
With `Cc1cccc(C)c1NC(=O)COC(=O)c1ccccc1O` the “activity change, negative = inhibition” value was 2% (inactive).
In the case of `COc1ccc(-c2cc(NCc3ccc(F)cc3)n3cnnc3n2)cc1`, the “activity change, negative = inhibition” value is reported as -20.5% (inactive).
With `CCN(CC)c1nc(C#N)nc(OC)n1` the “activity change, negative = inhibition” value was -16.4% (inactive).
For `CCN(Cc1ccncc1)C(=O)CCc1ccccc1`, the “activity change, negative = inhibition” value was 14.4% (inactive).
In the case of `O=C(Nc1ccc(S(=O)(=O)N2CCC(c3nc4ccccc4s3)CC2)cc1)c1ccccc1F`, the “activity change, negative = inhibition” value is reported as 15.9% (inactive).
For `O=C(NCc1ccccc1CN1CCCC1)C1CCN(S(=O)(=O)c2ccc(Cl)cc2)CC1`, the “activity change, negative = inhibition” value was 13.4% (inactive).
In the case of `Cc1cccc(NC(=O)CN(c2ccc(C(C)C)cc2)S(=O)(=O)c2c(C)nn(C)c2C)c1C`, the “activity change, negative = inhibition” value is reported as -22.6% (inactive).
In the case of `CCOc1ccc(C2C(C(=O)Nc3ccc(Cl)cc3)=C(C)Nc3nc(C(F)(F)F)nn32)cc1` (stereo not given), the “activity change, negative = inhibition” value is reported as -26.6% (inactive).
For `O=c1c2c(-c3ccccc3)ccnc2[nH]n1-c1ccccc1`, the “activity change, negative = inhibition” value was -2.93% (inactive).
For `CCOc1ccc(N(CC(=O)Nc2ccccc2F)S(=O)(=O)c2c(C)[nH]c(=O)[nH]c2=O)cc1`, the “activity change, negative = inhibition” value was 4.6% (inactive).
For `CCOc1ccc(NC(=O)CSc2nnc3c(n2)[nH]c2ccc(S(=O)(=O)N4CCOCC4)cc23)cc1`, the “activity change, negative = inhibition” value was -7.26% (inactive).
With `CCOc1ccc(N2C(=O)CC(N(CCc3ccc(OC)c(OC)c3)C(=S)Nc3ccccc3)C2=O)cc1` (stereo not given) the Potency was 23.1 µM (active).
With `CC(=O)Nc1ccc(-c2csc(NC(=O)Nc3ccccc3)n2)cc1` the Potency was 16.4 µM (active).
With `Cc1sc2nc(CC(N)=O)[nH]c(=O)c2c1-c1ccccc1` the “activity change, negative = inhibition” value was 1.14% (inactive).
With `CCC1CCCCN1C(=S)NC(=O)c1ccco1` (stereo not given) the “activity change, negative = inhibition” value was 1.83% (inactive).
In the case of `COc1cccc(NC(=O)CSc2cc(=O)n(C)c3ccc(Cl)cc23)c1`, the “activity change, negative = inhibition” value is reported as -28% (inactive).
With `Cc1ccc(CNC(=O)C2CCCN(S(C)(=O)=O)C2)cc1` (stereo not given) the “activity change, negative = inhibition” value was 1.71% (inactive).
For `COc1cccc(C2C(C(=O)Nc3ccc(C)cc3C)=C(C)Nc3c(C(=O)Nc4ccccc4)cnn32)c1` (stereo not given), the “activity change, negative = inhibition” value was 10.7% (inactive).
For `CC(C)(C)c1cc(C(=O)NN)n(Cc2ccc(Cl)cc2Cl)n1`, the “activity change, negative = inhibition” value was -13.1% (inactive).
With `CCOC(=O)c1cnc(-n2nc(C)cc2C)nc1Nc1cccc(C(C)=O)c1` the “activity change, negative = inhibition” value was 3.3% (inactive).
In the case of `CSc1ccc(CCNC(=O)c2cnn(-c3ccccc3)c2-n2cccc2)cc1`, the “activity change, negative = inhibition” value is reported as -8.32% (inactive).
In the case of `O=C(CN1C(=O)COc2ccc(S(=O)(=O)N3CCCCCC3)cc21)N1CCN(c2cccc(C(F)(F)F)c2)CC1`, the “activity change, negative = inhibition” value is reported as 0.38% (inactive).
For `CC(C)(C)S(=O)(=O)N1Cc2cc(CO)cc(CCO)c2[C@H]1CCO`, the “activity change, negative = inhibition” value was 3.32% (inactive).
For `CCCN(c1ccc(C(C)C)cc1)S(=O)(=O)c1c(C)[nH]c(=O)[nH]c1=O`, the Potency was 5.8 µM (active).
With `CCn1c2ccccc2c2cc(NC(=O)COC(=O)c3cc(S(=O)(=O)N4CCCCC4)ccc3Cl)ccc21` the “activity change, negative = inhibition” value was -25.8% (inactive).
In the case of `O=C(Nc1ncc([N+](=O)[O-])s1)C1COc2ccccc2O1` (stereo not given), the Potency is reported as 14.6 µM (active).
For `Cc1ccc(NC(=O)CN2C(=O)CC(C)Sc3ccccc32)c(C)c1` (stereo not given), the “activity change, negative = inhibition” value was -11.2% (inactive).
For `COc1cccc2c(C)c(C(=O)O)[nH]c12`, the Potency was 20.6 µM (active).
For `CN(C(=O)c1cccc(NC(=O)Cc2ccc(NC(=O)C3CCCN(C(=O)C4CC4)C3)cc2)c1)C1CC1` (stereo not given), the “activity change, negative = inhibition” value was -18.1% (inactive).
In the case of `O=C(NCC1CCCCC1)c1cc(S(=O)(=O)N2CCCCC2)ccc1N1CCOCC1`, the “activity change, negative = inhibition” value is reported as -13.3% (inactive).
In the case of `COC(=O)CN1C(=O)CSc2ccc(S(=O)(=O)Nc3cc(C)ccc3C)cc21`, the “activity change, negative = inhibition” value is reported as 10.2% (inactive).
For `Cc1cc(C)cc(NS(=O)(=O)c2ccc(Oc3ncc(C(F)(F)F)cc3Cl)cc2)c1`, the Potency was 4.11 µM (active).
With `C=CC[C@H](CC(=O)OC(C)(C)C)C(=O)OC[C@H]1CCCN1C(=O)[C@H](CC=C)CC(=O)N(CCO)Cc1ccccc1` the “activity change, negative = inhibition” value was 6.87% (inactive).
For `Clc1cccc(N=C2NN=C(c3ccc4c(c3)OCCO4)CS2)c1`, the Potency was 5.17 µM (active).
In the case of `Cc1c(C(=O)N/N=C/c2ccccc2)[nH]c2c([N+](=O)[O-])cccc12`, the “activity change, negative = inhibition” value is reported as 10.2% (inactive).
